Drawing on PubChem BioAssay AID576 (NMMLSC, 2007), this text covers fluorescence ratio for 41 compounds.

The whole screen tested about 24,000 compounds, of which about 150 (0.62%) were called active. The full list was thinned out, with actives kept by preference. Values without a mark were called inactive.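 How the source made its calls: active means fluorescence ratio above 2.44, which is 1 plus 3 SD of all ratios; inconclusive means signal too bright to measure linearly, ratio around 10 or more; inactive means fluorescence ratio below 2.44.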

This test is described as follows: compound autofluorescence on Jurkat cells, primary screen, artefact control for VLA-4 allosteric ligand project, cell-based, flow cytometry (AID 576).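 Further: green fluorescence of cells measured with 488 nm excitation and 530 nm emission; tested at 10 µM compound in the well.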 The conditions noted are these: active compounds read high, 1 = vehicle-only cell background. A general note: A flow cytometer gives signals particle by particle.
Take `Cc1ccc(NC(=O)C2CCCN(S(=O)(=O)c3c(C)noc3C)C2)c(C)c1` (stereo unspecified): the fluorescence ratio was 1.07. On to `COCCOC(=O)C1=C(C)NC(=O)CC1c1cc2c(cc1Br)OCO2` (stereo unspecified), for which the fluorescence ratio is 0.99. Next, `Cc1nc(C)c2c(c1C(F)(F)F)-c1ccccc1C2(F)F`: 1.11. As for `CCn1c(CSc2ncccn2)nnc1SCC(=O)N1c2ccccc2CC1C` (stereo unspecified), the figure is 1; as for `Cc1noc(C)c1S(=O)(=O)NCCc1ccc(S(N)(=O)=O)cc1`, 1.07. Next, `Cc1cc(C)c2c(n1)nn1c(N3CCN(c4cccc(Cl)c4)CC3)cc(C)nc21`: 1.1; `CCCC(=O)NC(C)C(c1cccs1)N1CCN(c2ccccc2)CC1` (stereo unspecified): 1.12; `CCOC(=O)c1ccc(NC(=O)Cn2nnc(-c3ccc(C)cc3)n2)cc1`: 1.04.

For `O=C(CN1CCN(c2ccccc2F)CC1)c1ccc2c(c1)OCO2`, the fluorescence ratio is 1.02. As for `CCOc1ccc(CNC(=O)C2CC(=O)N(C3CCCC3)C2)cc1OC` (stereo unspecified), the figure is 0.92; as for `O=C(CN1CCN(CC(=O)Nc2ccc3c(c2)OCO3)CC1)Nc1ccc(F)cc1`, 0.97. As for `CCOC(=O)CSc1nnc(CNC(=O)c2cccs2)n1-c1ccccc1`, the figure is 1.06. `COc1ccc(C2CC(c3ccc(Cl)cc3Cl)Nc3nc(N)nn32)cc1OC` (stereo unspecified): the fluorescence ratio was 1.06. As for `CCOC(=O)c1sc(=S)n2c1[nH]c(=O)c1ccc(C(=O)OC)cc12`, the figure is 1.2; as for `Cc1ccc(S(=O)(=O)NCCN2CCOCC2)cc1C`, 1.05. Next, `O=C(Nc1cccnc1)c1ccc2c(c1)OCO2`: 1.06; `CC(C)(C)NC(=O)Cn1nnc(-c2ccccc2Cl)n1`: 3.61 (active). For the compound `Cc1cccc(N2CCN(S(=O)(=O)c3ccc4c(c3)c(=O)n(C)c(=O)n4C)CC2C)c1` (stereo unspecified), the fluorescence ratio was 1.11. Next, `CCOC(=O)Cn1c(=O)oc2cc(S(=O)(=O)NCC3CCCO3)ccc21` (stereo unspecified): 1.88; `O=S1(=O)CCN2C(=N1)SC1=C2CCN(Cc2ccccc2)C1`: 0.99; `COC(=O)C(C)Sc1nc2c(c(=O)n(C)c(=O)n2C)n1Cc1cccc(C)c1` (stereo unspecified): 1.09. Next, `Cc1cccc(NC(=O)C2CCN(S(=O)(=O)c3cccc4cccnc34)CC2)c1`: 1.03. Next, `Cc1c(C(=O)N2CC(C)OC(C)C2)sc2nc(-c3ccccc3)cn12` (stereo unspecified): 1.33.

As to `CC(C)OCCCNC(=O)C1CC(=O)N(C2CCCCCCC2)C1` (stereo unspecified), the fluorescence ratio was 0.98. `Cn1c(=O)cc(SCC(=O)N2CCN(C(=O)c3ccco3)CC2)c2ccccc21`: the fluorescence ratio was 1.12. With `CC(=O)N1C(=O)C2(Nc3ccccc3N2)c2ccccc21`, the fluorescence ratio is 1.04. Next, `Cc1cc(N2C(=O)c3ccc(C(=O)NCc4ccccc4)cc3C2=O)no1`: 1.09; `Cc1ccc(S(=O)(=O)NCc2csc(C)n2)c(C)c1`: 0.95. Next, `CC(=O)N(CC1CCCO1)C1(C(=O)NC2CCCC2)CCCCC1` (stereo unspecified): 0.95.

For `Cc1cc(NS(=O)(=O)c2ccccc2)no1`, the fluorescence ratio is 0.95. As for `O=C(O)CSCNC(=O)CC12CC3CC(CC(C3)C1)C2`, the figure is 0.77; as for `Cc1ccc(NC(=O)NCC(c2cccnc2)N2CCOCC2)cc1` (stereo unspecified), 0.96. Next, `CC(=O)c1c(N2CCOCC2)nc(=S)n(Cc2ccccc2)c1C`: 1.3; `CCC(C)n1[nH]c(=O)c2c(C)cc(C)nc21` (stereo unspecified): 1.05. For the compound `CC1CSc2nnc(CCc3ccccc3)n21` (stereo unspecified), the fluorescence ratio is 1. As for `CCc1c(C)c2c(C)[nH]nc2oc1=O`, the figure is 1.2; as for `O=C(CN1C(=O)C2C3C=CC(C3)C2C1=O)NCCc1ccccc1Cl` (stereo unspecified), 1.19; as for `CCOC(=O)c1sc(=S)n(-c2cccc(OC)c2)c1N`, 1.14. Next, `COc1ccc(N2C(=O)CCC(C(=O)N(C)C3CCCCC3)C2c2ccc(OC)c(OC)c2)cc1` (stereo unspecified): 0.98. Next, `CCOC(=O)N1CCC(NC(=O)CCc2cn(C)c3ccccc23)CC1`: 0.96; `O=C(c1ccco1)N1CCN(C(=O)C2CC(c3ccc(F)cc3)=NO2)CC1` (stereo unspecified): 1.01.
